# Assay outcomes (PubChem)
# Shown are actives, neighbours in structure and some others; about 5.7% of the full set was active somewhere.
# L3MBTL1 block = qHTS Assay for the Inhibitors of L3MBTL1; 230,000 compounds, 0.66% hits; AlphaScreen L3MBTL1–H3K9me1 peptide binding; AID 485360, 2010; Potency, µM (doses to about 57.1 µM), without a hit: at the highest dose activity, negative = inhibition, usual class: inhibitors; Lethal(3)malignant brain tumor-like protein 1 (Homo sapiens), Q9Y468; also: potency is read from the fitted curve at half-maximal effect; % is scaled to controls: 0 for no effect and ±100 for the full control effect; nearly all actives have a fitted effect of over 60% in size
#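 Read-out is AlphaScreen signal from streptavidin donor and nickel chelate acceptor beads (10 ug/mL final each) bridging L3MBTL1 (50 nM) and biotinylated K9-monomethylated H3(1-15) peptide (75 nM), after 30 min compound exposure at room temperature.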
# PI5P4K alpha inh = qHTS for Inhibitors of phosphatidylinositol 5-phosphate 4-kinase (PI5P4K); Phosphatidylinositol 5-phosphate 4-kinase type-2 alpha (Homo sapiens), P48426; PI5P4Kalpha enzyme, ADP-Glo luminescence, 60 min; hits give low values; max response, %; 330,000 compounds, 1.2% hits; AID 652105, 2013; active = max response of -50% or lower; inconclusive = between -30% and -50%; inactive = -30% or higher; also: value at the top dose of about 77 µM; % is scaled to controls: 0 for no effect and ±100 for the full control effect
# Target sequence (P48426 whole entry, looked up): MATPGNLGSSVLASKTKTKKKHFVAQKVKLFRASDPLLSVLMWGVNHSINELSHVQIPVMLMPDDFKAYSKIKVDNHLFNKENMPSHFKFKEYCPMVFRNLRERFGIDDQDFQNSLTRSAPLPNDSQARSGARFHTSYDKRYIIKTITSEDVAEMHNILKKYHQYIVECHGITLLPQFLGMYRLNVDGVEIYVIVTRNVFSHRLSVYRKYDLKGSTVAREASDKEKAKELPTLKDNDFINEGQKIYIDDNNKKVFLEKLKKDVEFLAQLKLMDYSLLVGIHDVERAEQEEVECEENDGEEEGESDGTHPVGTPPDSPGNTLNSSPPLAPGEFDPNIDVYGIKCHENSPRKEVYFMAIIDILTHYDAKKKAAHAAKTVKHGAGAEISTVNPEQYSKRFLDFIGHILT
#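 Human PI5P4Kalpha with substrate in 0.038 M HEPES pH 7.4, 0.28 mM EGTA, 0.1% CHAPS, 5% DMSO; reaction started with 5 microM ATP (final), 60 min at room temperature. ADP formed read by ADP-Glo luminescence.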
# JMJD2E inh = qHTS Assay for Inhibitors of Human Jumonji Domain Containing 2E (JMJD2E); Lysine-specific demethylase 4E (Homo sapiens), B2RXH2; AID 2147, 2009; JMJD2E catalytic domain, FDH-coupled NADH fluorescence (FDH is formaldehyde dehydrogenase); Potency, µM (titrated, usually from 57.1 µM), inactives show at the highest dose activity change, negative = inhibition, hits mostly inhibitors; 230,000 compounds, 1.6% hits; active = well fitted inhibition curve with a large enough effect, not every such curve was filed as active; inconclusive = small, poorly fitted or top-dose-only effect, or another doubt; inactive = no such curve, though single readings can be large or run the other way;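 also: potency is read from the fitted curve at half-maximal effect; 0% = wells with enzyme and -100% = buffer wells without enzyme; nearly all actives have a fitted effect of over 50% in size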
# JMJD2A Tudor = qHTS Assay for Inhibitors of JMJD2A-Tudor Domain; Lysine-specific demethylase 4A (Homo sapiens), O75164; AlphaScreen JMJD2A-Tudor / H3K4me3 peptide binding; Potency, µM (top dose mostly 114 µM), for the others: at the top dose activity change, negative = inhibition, actives largely listed as inhibitors; 390,000 compounds, 4.4% hits; AID 504339, 2011; also: potency is read from the fitted curve at half-maximal effect; % is scaled to controls: 0 for no effect and ±100 for the full control effect; nearly all actives have a fitted effect of over 50% in size
# BAZ2B block = qHTS Assay for Inhibitors of BAZ2B. 360,000 compounds, 4.4% hits. AID 504333, 2011. AlphaScreen BAZ2B-H3K14Ac peptide displacement. Potency, µM (series often up to 114 µM), inactives show top-dose activity change, negative = inhibition, hits mostly inhibitors; also: potency is read from the fitted curve at half-maximal effect; % is scaled to controls: 0 for no effect and ±100 for the full control effect; nearly all actives have a fitted effect of over 60% in size
#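 BAZ2B 50 nM plus b-H3(5-23)K14Ac 50 nM, PBS pH 7.4/0.01% Tween-20, 30 min RT; compound added (max 110 uM), 30 min RT; streptavidin donor/Ni-chelate acceptor beads 10 ug/mL final, 20 min dark; AlphaScreen read.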
# HP1b binding inh = HTS for Inhibitors of HP1-beta Chromodomain Interactions with Methylated Histone Tails; 390,000 compounds, 0.56% hits; AID 540317, 2011; Potency, µM (highest dose often 114 µM), without a hit: at the top dose activity change, negative = inhibition, most hits filed as inhibitors; AlphaScreen HP1-beta / biotin-H3K9me3 peptide binding; also: potency is read from the fitted curve at half-maximal effect; nearly all actives have a fitted effect of over 70% in size
# Target sequence (P83916 whole entry, looked up): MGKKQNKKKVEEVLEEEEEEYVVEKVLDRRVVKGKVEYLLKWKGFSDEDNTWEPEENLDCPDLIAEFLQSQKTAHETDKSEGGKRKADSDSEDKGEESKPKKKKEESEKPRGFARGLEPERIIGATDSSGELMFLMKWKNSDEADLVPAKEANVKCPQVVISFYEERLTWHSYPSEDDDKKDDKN
#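 HP1-beta protein (50 nM final) preincubated 30 min at room temperature with biotinylated H3(1-18)K9me3 peptide (50 nM) in PBS pH 7.4, 0.01% Tween-20, then compound added for 30 min. AlphaScreen streptavidin donor/nickel chelate acceptor beads (10 ug/mL final), 30 min dark, luminescence read.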
# Starred values were filed as active, the others as inactive; ? = inconclusive; . = not tested or not shown; [ ] = remark or other dose. Unless noted, calls follow the shape of the dose curve; as a rule, active = well fitted inhibition curve with a large enough effect; inconclusive = small, poorly fitted or top-dose-only effect; inactive = no such curve, though single readings can be large or run the other way.
SMILES,L3MBTL1 block,PI5P4K alpha inh,JMJD2E inh,JMJD2A Tudor,BAZ2B block,HP1b binding inh
CC(Sc1nc2c([nH]c3ccccc32)c(=O)n1-c1ccccc1)c1ccccc1 (configuration not stated),.,.,.,?,-30%,6%[57 µM]
CCOc1ccc(NC(=O)c2sc(-n3nc(C)c(CCC(C)C)c3C)nc2C)cc1,.,.,.,9%,-25%,56%
Cc1cc[n+](-c2[nH]c(=O)sc2/C=N/N=C(\[O-])c2ccncc2)cc1,.,-7,.,-11%,56µM*,39%
C=CCNCCOCCOc1ccc(C)cc1Br,5%,1,?,5µM*,56µM*,?
COc1cc(/C=N/n2cc(-c3ccccc3)[nH]c2=S)cc(OC)c1O,-18%,-3,?,1.3µM*,-19%,-25%
CCCCCC1C(=O)N2C=C(c3ccccc3)c3ccccc3N2C1=O (configuration not stated),.,2,.,56µM*,.,?
C#CCOCCOCCOCCNc1nc(N2CCN(C(=O)[C@H](CCC(=O)O)n3cc(C(N)Cc4ccc(O)cc4)nn3)CC2)nc(N2CCN(C(=O)[C@H](CCC(=O)O)n3cc(C(N)CC(C)C)nn3)CC2)n1 (some centres not stated),-7%,-15,-9%,32µM*,50µM*,-1%
COc1ccc(NC2CCCN(Cc3cccc4cnccc34)C2)cc1 (configuration not stated),-12%,-3,.,?,45µM*,-11%
O=C1C2CCCCC2C(=O)N1c1cccc(OS(=O)(=O)c2ccccc2)c1 (configuration not stated),9%,-1,2%,-6%,-2%,34%
C=CCc1ccc(OCCOCCN(C)C)c(OC)c1,.,3,?,1.6µM*,?,?
Cc1ccc(NCc2ccncc2)c(Br)c1,?,7,1%,1.6µM*,22µM*,28µM*
COc1ccc(/C(O)=C2/C(=O)C(=O)N(CCCC(=O)O)C2c2ccc(OC)cc2)cc1 (configuration not stated),0%,-4,-3%,45µM*,?,6%
Cc1cc(C)c(C)c(OCCCCN(C)Cc2ccccc2)c1,6%,-3,.,11µM*,50µM*,?
Cc1snc(SCc2ccc(F)cc2)c1C#N,.,4,.,109%,6%,133%
Cn1c(=O)c(=O)n(C)c2cc(N3CCCC3)c(NC(=O)c3ccccc3Cl)cc21,.,.,.,7%,-15%,26%
S=c1[nH]nc(C2CCCCC2)n1Cc1ccccc1,-6%,-1,?,35µM*,-28%,18%
Cc1ccc(-c2noc(CN(C3CCCCC3)S(=O)(=O)c3ccc(C)cc3)n2)cc1,.,.,.,4%,-5%,38%
COc1cccc(-c2n[nH]c(=S)n2Cc2ccco2)c1,.,?,-8%,20µM*,-36%,-23%
COc1ccc(NC(=O)c2c(NCc3cccc(OC)c3)sc3c2CCC3)cc1,.,.,.,-29%,-5%,-6%
CC(C)NC(=O)COC(=O)c1ccccc1C(=O)c1ccccc1,0%,7,8%,-2%,-15%,43%
COc1cc([N+](=O)[O-])cc(/C=N/NC(=O)C(C)Nc2cccc3ccccc23)c1O (configuration not stated),-19%,-50*,4.5µM*,?,45µM*,-29%
O=[N+]([O-])c1ccc(C2=Nn3c(Cn4nnc5ccccc54)nnc3SC2)cc1,.,-23,-2%,56µM*,-37%,?
O=C(C1CC(=O)N(c2ccc(Cl)cc2)C1)N1CCC(c2nc3ccccc3[nH]2)CC1 (configuration not stated),-4%,-15,.,-7%,6%,7%
CCN(CC)c1ccc(NC(=O)CN2CCN(c3ccccc3OC)CC2)cc1,.,.,.,45µM*,35µM*,-18%
O=S(=O)(c1ccc(Cl)cc1)c1nc(-c2cccs2)oc1N1CCCCC1,.,.,.,?,14µM*,?
SMILES,L3MBTL1 block,PI5P4K alpha inh,JMJD2E inh,JMJD2A Tudor,BAZ2B block,HP1b binding inh
O=C(NCc1ccccc1)c1ccc(CSc2nc3cccnc3n2Cc2ccccc2F)cc1,.,.,.,5.6µM*,22µM*,?
Cc1ccc(Cl)cc1NC(=O)C(C)n1nnc2sc3c(c2c1=O)CCCC3 (configuration not stated),.,.,.,-15%,-3%,38%
CC1CCCCC1NCC(=O)NCc1ccc(F)cc1 (configuration not stated),6%,5,?,1.3µM*,50µM*,?
N#Cc1nc(Nc2cc(F)cc(F)c2)c2ncn(CCCO)c2n1,.,.,.,-7%,.,.
O=C(NCCc1ccc(Cl)cc1)c1cnc2sc(N3CCCC3)nn2c1=O,.,.,.,-1%,-3%,-4%
O=C(NCc1ccco1)C1CN(S(=O)(=O)c2ccccc2)CCN1S(=O)(=O)c1ccccc1 (configuration not stated),-2%,.,4%,-15%,3%,16%
O=C(NCc1ccccn1)c1ccc2c(=O)n(CCc3ccccc3)c(=O)[nH]c2c1,5%,?,?,-11%,-21%,74%
CSc1cnn(Cc2ccccc2)c(=O)c1SCc1ccccc1,11%,?,-1%,35%,13%,60%
CC(NCC(O)COCc1ccc(Cl)cc1)c1ccccc1 (configuration not stated),.,13,7%,-13%,-1%,32%
COc1cc(-c2cnc3c(NC=O)cc(-c4cccc(NC(C)=O)c4)cn23)cc(OC)c1OC,.,-60*,.,.,.,.
Cc1cccc(NC(=O)CN(CC2CCCO2)C(=O)c2cc3ccccc3o2)c1C (configuration not stated),-8%,6,.,-21%,2%,11%
COc1ccc(C(=O)NCCCCNC(=O)c2ccc(OC)c(OC)c2)cc1OC,-6%,1,.,7%,-1%,18%
CCOC(=O)CSc1nc(N)c(C#N)c(-c2ccc(OC)cc2)c1C#N,0%,-64*,?,6%,7%,58%
O=C(CNC(=O)c1ccccc1)N/N=C/C=C/c1ccccc1,.,-22,.,9%,1%,29%
CN(C)c1ccc(-c2n[nH]c(=S)n2-c2ccccc2)cc1,-8%,-10,?,7.9µM*,-14%,-14%
CC1CCN(c2c([N+](=O)[O-])nn(-c3ccc4c(c3)OCCO4)[n+]2[O-])CC1,.,2,6%,?,22µM*,?
CCOC(=O)c1cc2c(ccn2C)n1CC(=O)N1CCC(Cc2ccccc2)CC1,?,.,-22%,35µM*,25µM*,?
CCC(C)c1ccccc1OCCCN(C)Cc1ccccc1 (configuration not stated),4%,-1,.,7.1µM*,?,17%
CN1CCN(Cc2c(O)ccc3occ(C(=O)c4ccccc4)c23)CC1,-10%,0,4%,-16%,-4%,8%
CC1=C(C(=O)OC(C)C)C(c2ccc(Cl)cc2)n2c(s/c(=C\c3ccc(OCC(=O)O)cc3)c2=O)=N1 (configuration not stated),-7%,2,.,?,45µM*,?
Cc1ccc(NCN2C(=O)C3C4CCC(C4)C3C2=O)cc1 (configuration not stated),.,.,14%,.,3%,.
